# Reference: PubChem BioAssay (NCATS)
# Inconclusive results are not listed. Calls of active or inactive are those of the source. Unless noted, calls follow the shape of the dose curve; as a rule, active = well fitted curve in the direction sought with a large enough effect; inconclusive = small, poorly fitted or top-dose-only effect, or another doubt; inactive = no such curve, though single readings can be large; an effect the other way counts as inactive or inconclusive.
# How the values were obtained:
# [1] = P-glycoprotein substrates identified in KB-8-5-11 adenocarcinoma cell line, qHTS therapeutic library screen (AID 1346987); also: nearly all actives have a fitted effect of over 65% in size; also: potency is read from the fitted curve at half-maximal effect
# Outline: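 Luminescence from CellTiter-Glo, read 5 min after addition, quantified survival of KB-8-5-11 (P-gp-overexpressing) cells exposed to compounds for 72 h. AC50 was derived from concentration-response curves.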
# [2] = tested on: Zika virus NS2B-NS3 protease (linked construct); experiment: Confirmatory screen NINDS AMC qHTS for Zika virus inhibitors (AID 1347152); also: potency is read from the fitted curve at half-maximal effect; nearly all actives have a fitted effect of over 70% in size
# Outline: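 Purified NS2B-NS3 protease with NS2B hydrophilic domain linked to NS3 protease domain by flexible linker, 1 nM final in 10 mM Tris-HCl pH 8.0, 0.01% Tween 20. Compounds preincubated 15 min, room temperature; Bz-Nle-KRR-AMC 10 microM (Km 18.3 µM); 15-min fluorescence change, 4-parameter Hill fit.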
# [3] = Confirmatory screen GU Rhodamine qHTS for Zika virus inhibitors qHTS (AID 1347157); also: potency is read from the fitted curve at half-maximal effect; nearly all actives have a fitted effect of over 70% in size
# Outline: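 Enzyme 25 nM in Tris-HCl pH 8.0 + 0.01% Tween 20; compounds up to 114 microM, 15 min RT dark; + Rhod110 substrate 1.5 microM; read t0 and 15 min; delta fluorescence → % inhibition → 4-parameter Hill fit.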
# [4] = tested on: Zika virus NS2B-NS3 protease (unlinked complex); experiment: Primary screen GU Rhodamine qHTS for Zika virus inhibitors: Unlinked NS2B-NS3 protease assay (AID 1347159); also: potency is read from the fitted curve at half-maximal effect; nearly all actives have a fitted effect of over 60% in size
# Outline: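 Buffer 10 mM Tris-HCl pH 8.0, 0.01% Tween 20. Unlinked protease 25 nM; compound preincubation 15 min, RT, protected from light. Substrate Rhod110, 1.5 microM; ~15% conversion in 15 min.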
# [5] = tested on: Zika virus NS2B-NS3 protease (linked construct); experiment: Primary screen NINDS Rhodamine qHTS for Zika virus inhibitors (AID 1347160); also: potency is read from the fitted curve at half-maximal effect; nearly all actives have a fitted effect of over 55% in size
# Outline: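 Aprotinin served as in-plate control. Conditions: 25 nM linked NS2B-NS3, pH 8.0 Tris buffer, titrated compounds, 15 min preincubation and 15 min reaction with 1.5 microM Rhod110 substrate at room temperature.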
# [6] = Confirmatory screen NINDS Rhodamine qHTS for Zika virus inhibitors (AID 1347161); also: potency is read from the fitted curve at half-maximal effect; nearly all actives have a fitted effect of over 60% in size
# Outline: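 Purified linked NS2B-NS3 protease (NS2B hydrophilic domain joined to NS3 protease by flexible linker), 25 nM in 10 mM Tris-HCl pH 8.0, 0.01% Tween 20. Compounds titrated, 15 min preincubation at room temperature; 1.5 microM Rhodamine110 substrate, FITC fluorescence change over 15 min.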
# [7] = tested on: Zika virus NS2B-NS3 protease (linked); experiment: 384 well plate NINDS AMC confirmatory qHTS for Zika virus inhibitors (AID 1347163); details: Recombinant NS2B-NS3 protease, Ac-VKTGKR-AMC fluorescence; also: potency is read from the fitted curve at half-maximal effect; nearly all actives have a fitted effect of over 50% in size
# Outline: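 Fluorescence at 355/460 nm was read after 25 minutes of cleavage of 30 microM Ac-VKTGKR-AMC at room temperature, in the dark. Before substrate addition, compounds (up to 1 mM final) sat ~15 minutes with 5, 30 or 60 nM linked protease. Signals were normalized to no-enzyme and no-inhibitor wells.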
# [8] = tested on: Zika virus NS2B-NS3 protease (linked construct); experiment: 384 well plate NINDS Rhodamine confirmatory qHTS for Zika virus inhibitors (AID 1347164);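 also: fluorescence from protease cleavage of Ac-LKRR-rhodamine 110 substrate; potency is read from the fitted curve at half-maximal effect; nearly all actives have a fitted effect of over 65% in size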
# Outline: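 Linked protease at a final 5 nM, 30 nM or 60 nM was preincubated ~15 min with compounds, then given 10 microM Ac-LKRR-Rhodamine 110. Fluorescence (ex 485/em 538 nm) after 25 min in the dark at room temperature.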
# [9] = Vero cells viability qHTS for Zika virus inhibitors (AID 1347167); also: potency is read from the fitted curve at half-maximal effect
# Outline: (§1)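 To flag cytotoxic protease inhibitors, viability is measured by ATP-dependent luminescence (CellTiter Glo) after cells attached overnight receive compound for 24 to 48 hours in DMEM with 4% FBS.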
# [10] = HepG2 cells viability qHTS for Zika virus inhibitors (AID 1347168); also: potency is read from the fitted curve at half-maximal effect
# Outline: as §1
# [11] = Tertiary RLuc qRT-PCR qHTS assay for Zika virus inhibitors (AID 1347169); also: potency is read from the fitted curve at half-maximal effect; nearly all actives have a fitted effect of over 55% in size
# Outline: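 Vero cells (1,000 per well) plated overnight at 37 degrees C, treated with compound in DMSO, then infected with recombinant ZIKV-RLuc (Cambodian) at MOI 1-2 for 48-72 hrs. Live-cell Renilla luciferase substrate added; luminescence read after 1-1.5 hrs.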
# [12] = Primary qHTS for inhibitors of nuclear receptor binding SET domain protein 2 (NSD2) in an isogenic RCH-ACV NSD2 p.E1099K mutant (9B) (AID 1645876); also: potency is read from the fitted curve at half-maximal effect; nearly all actives have a fitted effect of over 70% in size
# [13] = Primary qHTS for inhibitors of nuclear receptor binding SET domain protein 2 (NSD2) in an RCH-ACV wild type WT cells (2C) (AID 1645877); also: potency is read from the fitted curve at half-maximal effect; nearly all actives have a fitted effect of over 70% in size
# [14] = tested on: Nanoluciferase (engineered Oplophorus gracilirostris luciferase); experiment: Primary Nanoluciferase (NLuc) qHTS assay for identification of artifact compounds. (AID 1845222)
# Outline: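 Luminescence read-out of secreted NLuc in S16 cell conditioned medium (1:55); compounds tested with 15 min RT preincubation, then Nano-Glo substrate 1:100, 5 min. % inhibition vs no-enzyme and DMSO controls, 4-parameter Hill fit.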
# [15] = Primary redox qHTS assay for identification of artifact compounds. (AID 1845223);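 also: 0% = DMSO and 100% = reference compound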
# Outline: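 Redox-cycling detection via DTT (250 uM final) oxidation coupled to Amplex Red (25 uM)/HRP (250 mU/mL) in HBSS. 15 min preincubation plus 30 min after DTT, room temperature. Ex/Em 525/598 nm; 4-parameter Hill fit against DMSO and 10 uM DA3003.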
# [16] = tested on: HEK293; experiment: Cytotoxic Profiling of Annotated Libraries Using Quantitative High-Throughput Screening (AID 1296008); details: Five cell lines viability, CellTiter-Glo ATP luminescence, 48-72 h; max response: stronger effect = lower value; also: nearly all actives have a fitted effect of over 60% in size; also: potency is read from the fitted curve at half-maximal effect; as to max response: % is scaled to controls: 0 for no effect and ±100 for the full control effect
# Outline: (§2)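 Compounds were pin-transferred onto cells and incubated 48 or 72 hr at 37 degree Celsius, 95% humidity. CellTiter-Glo was added, plates sat 10 min at room temperature, then ATP-coupled luminescence was imaged as the viability read-out.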
# [17] = tested on: HaCat; experiment: as above; details: Five cell lines viability, CellTiter-Glo ATP luminescence, 48-72 h; max response: stronger effect = lower value
# Outline: as §2
# [18] = tested on: NIH3T3; experiment: as above; details: Five cell lines viability, CellTiter-Glo ATP luminescence, 48-72 h; max response: stronger effect = lower value
# Outline: as §2
# [19] = tested on: C33A; experiment: Primary qHTS to identify gynecologic anti-cancer compounds using libraries of approved drugs and bioactive compounds (AID 1345084); details: Gynecologic cancer cell panel viability, ATPlite luminescence, 48 h; series mostly up to 57.5 µM; also: potency is read from the fitted curve at half-maximal effect; nearly all actives have a fitted effect of over 55% in size
# Outline: (§3)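 Cells, 1,000 per well, were allowed to settle for 16 h at 37 C before compound addition. Five concentrations were tested for 48 h, and viability was read by ATPlite luminescence after 15 min at room temperature.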
# [20] = tested on: CAOV3; experiment: as above; details: Gynecologic cancer cell panel viability, ATPlite luminescence, 48 h; series mostly up to 57.5 µM
# Outline: as §3
# [21] = tested on: CASKI; experiment: as above; details: Gynecologic cancer cell panel viability, ATPlite luminescence, 48 h; series mostly up to 57.5 µM
# Outline: as §3
# [22] = tested on: Es-2; experiment: as above; details: Gynecologic cancer cell panel viability, ATPlite luminescence, 48 h; series mostly up to 57.5 µM
# Outline: as §3
# [23] = tested on: HeLa; experiment: as above; details: Gynecologic cancer cell panel viability, ATPlite luminescence, 48 h; series mostly up to 57.5 µM
# Outline: as §3
# [24] = tested on: Hek293T; experiment: as above; details: Gynecologic cancer cell panel viability, ATPlite luminescence, 48 h, control line for the selectivity index; series mostly up to 57.5 µM
# Outline: as §3
# [25] = tested on: JEG-3; experiment: as above; details: Gynecologic cancer cell panel viability, ATPlite luminescence, 48 h; series mostly up to 57.5 µM
# Outline: as §3
# [26] = tested on: OV90; experiment: as above; details: Gynecologic cancer cell panel viability, ATPlite luminescence, 48 h; series mostly up to 57.5 µM
# Outline: as §3
# [27] = tested on: PA-1; experiment: as above; details: Gynecologic cancer cell panel viability, ATPlite luminescence, 48 h; series mostly up to 57.5 µM
# Outline: as §3
# [28] = tested on: Tov-21-G; experiment: as above; details: Gynecologic cancer cell panel viability, ATPlite luminescence, 48 h; series mostly up to 57.5 µM
# Outline: as §3
# [29] = tested on: Tov112D; experiment: as above; details: Gynecologic cancer cell panel viability, ATPlite luminescence, 48 h; series mostly up to 57.5 µM
# Outline: as §3
# [30] = qHTS Assay for Identifying Gametocytocidal Compounds (AID 743244);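 also: % is scaled to controls: 0 for no effect and ±100 for the full control effect; actives lower the fluorescent signal which means gametocytes are killed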; details: P. falciparum 3D7 stage III-V gametocytes, alamarBlue, 72 h; max response: stronger effect = lower value
# Outline: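 P. falciparum 3D7 stage III–V gametocytes (20,000 cells/well) were exposed to compounds for 72 h at 37 °C, 5% CO2. AlamarBlue was then added for 24 h; decreased resorufin fluorescence (Ex 525/Em 598 nm) indicated loss of viability.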
# [31] = Primary qHTS for Huh7 cytotoxicity: counterscreen for inhibitors of MERS-S pseudotyped particle cell entry (AID 1479147; calls by dose curve); details: outcome: dose series up to 57.1 µM unless noted
# [32] = Primary qHTS for inhibitors of MERS-S pseudo-typed particle cell entry (AID 1479149; calls by dose curve; also: nearly all actives have a fitted effect of over 60% in size)
# [33] = Primary qHTS for Vero E6 cytotoxicity: counterscreen for inhibitors of SARS-S pseudo-typed particle cell entry (AID 1479150; calls by dose curve); details: outcome: dose series up to 57.1 µM unless noted
# [34] = Cytotoxicity counterscreen for inhibitors of SARS-CoV-2 cell entry (AID 1645845; calls by dose curve; also: nearly all actives have a fitted effect of over 50% in size)
# Outline: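 After a 15 min room-temperature ATPLite 1step step, luminescence reflected ATP remaining in HEK293-ACE2 cells exposed to compound for 1 h plus 48 h at 37 C, with percent activity set by cell and no-cell controls.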
# [35] = Primary qHTS to identify inhibitors of SARS-CoV-2 cell entry (AID 1645846; calls by dose curve; also: nearly all actives have a fitted effect of over 45% in size); details: activity change, negative = inhibition: at 57.1 µM (top of the series) unless noted
# Outline: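 Luminescence readout (Bright-Glo luciferase) 48 h after pseudoparticle addition. HEK293-ACE2 cells, 1500/well; compound pre-incubation 1 h; Normalized to spike PP and bald PP.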
# [36] = target: Glutathione peroxidase 1 (Homo sapiens) (UniProt P07203); experiment: Primary qHTS Assay for Inhibitors of Recombinant Selenoprotein Glutathione Peroxidase 1 (GPX1) (AID 1845191); also: nearly all actives have a fitted effect of over 65% in size
# Chain of Glutathione peroxidase 1 (Homo sapiens) (P07203 whole entry, looked up): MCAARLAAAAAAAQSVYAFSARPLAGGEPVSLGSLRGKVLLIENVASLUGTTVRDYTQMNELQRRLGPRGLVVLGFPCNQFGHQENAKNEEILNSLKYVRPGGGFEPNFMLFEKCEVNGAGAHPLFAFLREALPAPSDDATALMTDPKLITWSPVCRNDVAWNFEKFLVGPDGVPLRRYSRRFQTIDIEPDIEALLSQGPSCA
# Outline: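 GPX1 10 nM, GR 100 nM, GSH 1 mM, NADPH 0.5 mM, CHP 0.5 mM (final). 30-min cpd preincubation, RT. Ex340/Em450 read t=0, t=15 min.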
# [37] = target: Phospholipid hydroperoxide glutathione peroxidase GPX4 (Homo sapiens) (UniProt P36969); experiment: Primary qHTS Assay for Inhibitors of Recombinant Selenoprotein Glutathione Peroxidase 4 (GPX4) (AID 1845192); also: nearly all actives have a fitted effect of over 65% in size
# Chain of Phospholipid hydroperoxide glutathione peroxidase GPX4 (Homo sapiens) (P36969 whole entry, looked up): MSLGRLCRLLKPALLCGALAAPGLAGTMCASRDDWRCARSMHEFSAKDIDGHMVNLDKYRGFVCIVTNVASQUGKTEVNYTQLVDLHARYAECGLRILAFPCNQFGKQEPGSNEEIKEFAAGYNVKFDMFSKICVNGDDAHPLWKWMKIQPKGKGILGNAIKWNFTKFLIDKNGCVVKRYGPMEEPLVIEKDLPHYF
# Outline: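 qHTS, GR-coupled: GPX4 200 nM + cpd 30 min RT → GSH 1 mM, NADPH 0.5 mM, GR 100 nM → CHP 0.5 mM start; fluor 340/450 at t0 and t15 min; no-enzyme wells as control.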
# [38] = tested on: KB-3-1; experiment: Cytotoxic Profiling of Annotated Libraries Using Quantitative High-Throughput Screening (AID 1296008); details: Five cell lines viability, CellTiter-Glo ATP luminescence, 48-72 h; max response: stronger effect = lower value; also: nearly all actives have a fitted effect of over 60% in size; also: potency is read from the fitted curve at half-maximal effect; as to max response: % is scaled to controls: 0 for no effect and ±100 for the full control effect
# Outline: as §2
# [39] = Drug repurposing screens with cells derived from glioblastoma tumor samples (AID 1345199); details: GBM patient neurospheres viability, ATP luminescence, 48 h; Potency: tumour line A; series mostly up to 45.9 µM; also: % is scaled to controls: 0 for no effect and ±100 for the full control effect; nearly all actives have a fitted effect of over 40% in size
# Outline: (§4)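 Primary testing used CD133+ neurospheres from four GBM patients, seven concentrations, 48 h exposure and ATP-based viability; confirmation added three slower-growing patient lines.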
# [40] = tested on: astro; experiment: as above; details: viability, ATP luminescence, 48 h; series mostly up to 45.9 µM
# Outline: as §4
smiles,measurement,setting,value
CC(C)=CCC[C@]1(C)C=Cc2c(O)c3c(c(CC=C(C)C)c2O1)O[C@]12C(=C[C@@H]4CC1C(C)(C)O[C@@]2(C/C=C(/C)C(=O)O)C4=O)C3=O,Potency,[1],4.11 µM (active)
same,Potency,[2],9.87 µM (active)
same,Potency,[3],1.56 µM (active)
same,Potency,[4],2.82 µM (active)
same,Potency,[5],2.82 µM (active)
same,Potency,[6],2.48 µM (active)
same,Potency,[7],1 µM (active)
same,Potency,[8],7.08 µM (active)
same,Potency,[9],8.29 µM (active)
same,Potency,[10],2.94 µM (active)
same,Potency,[11],2.94 µM (active)
same,Potency,[12],0.578 µM (active)
same,Potency,[13],0.365 µM (active)
same,Potency,[14],inactive
same,Potency,[15],inactive
same,Potency,[16],0.731 µM (active)
same,Potency,[17],4.61 µM (active)
same,Potency,[18],1.16 µM (active)
same,Potency,[19],5.62 µM (active)
same,Potency,[20],3.16 µM (active)
same,Potency,[21],2.24 µM (active)
same,Potency,[22],3.16 µM (active)
same,Potency,[23],5.01 µM (active)
same,Potency,[24],5.62 µM (active)
same,Potency,[25],3.98 µM (active)
same,Potency,[26],5.01 µM (active)
same,Potency,[27],4.47 µM (active)
same,Potency,[28],7.94 µM (active)
same,Potency,[29],5.01 µM (active)
CC(=O)[C@@]1(O)CC[C@H]2[C@@H]3CCC4=CC(=O)CC[C@]4(C)C3(F)[C@@H](O)C[C@@]21C (stereo partly specified),max response,[30],7.59% (inactive)
same,Potency,[1],inactive
same,outcome,[31],inactive
same,Potency,[32],inactive
same,outcome,[33],inactive
same,Potency,[34],inactive
same,"activity change, negative = inhibition",[35],-3.62%
same,Potency,[36],inactive
same,Potency,[37],inactive
same,max response,[38],-10.8% (inactive)
same,Potency,[39],inactive
same,Potency,[40],inactive
